From PubChem BioAssay (NCI) come the findings set out here.

The assay can be described thus: NCI Yeast Anticancer Drug Screen. Data for the sgs1 mgt1 strain (AID 161).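 Further: 0% = growth of cultures given vehicle only.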 Particulars: S. cerevisiae sgs1 mgt1 strain, stronger effect = higher value. How it is done: Growth inhibition of yeast strains with defined genetic alterations is measured as a screen for potential anti-cancer activity. Selected strains with alterations in DNA damage repair or cell cycle control were exposed to compounds and growth inhibition was measured relative to vehicle treated controls. The strain used in this assay is sgs1 mgt1

Setting [1] is: at 5.0 µM (retest, dose inferred, filed as 0.5).
Setting [2] is: at 50.0 µM (retest, dose inferred, filed as 5.0).

Molecules are shown by their SMILES. This is part of a sample that, as a whole, favours compounds with a hit. Of some 79,000 tested, about 15% had one in any assay. Unmarked numbers belong to inactive results. The source made the active and inactive calls. No stated cut-off is given here; in the data, active means growth inhibition above about 70%; inactive means the rest.

In the case of `Cc1ccc(Cl)cc1NC(=O)OCCN(C)C(=O)Nc1cc(Cl)ccc1C`, the growth inhibition is -29% under setting [1], 32% under setting [2] and 37.6% (at 50.0 µM).

As to `Cc1ccc(S/C(=C\C(=O)O)c2ccccc2)cc1`, the growth inhibition runs as follows: under setting [1], -12%; under setting [2], 52%; (at 50.0 µM) 64.8%.

With `Cc1c2cccc(Sc3ccccc3)c2c2c3c(cccc13)[S+](c1ccccc1)C2` (configuration not stated), the growth inhibition reads like this: under setting [1], 18%; under setting [2], 98% (active); (at 50.0 µM) 94.2% (active).

For `O=C(O)CCCC1CCCc2c1ccc1ccccc21` (configuration not stated), the growth inhibition runs as follows: under setting [1], 13%; under setting [2], 86% (active); (at 50.0 µM) 94.3% (active).

Regarding `Cc1cc(=O)oc2c(C)c3occc(=O)c3cc12`, the growth inhibition was -10% under setting [1], 8% under setting [2] and 74.4% (active) (at 50.0 µM).

Regarding `O=[N+]([O-])c1cc(F)c(F)cc1Sc1cc(F)c(F)cc1[N+](=O)[O-]`, the growth inhibition was 64% under setting [1], 98% (active) under setting [2] and 98.3% (active) (at 50.0 µM).

With `CC(C)OC(=O)c1ccc(CCc2cc(O)c(Br)cc2O)cc1`, the growth inhibition reads like this: under setting [1], 31%; under setting [2], 98% (active); (at 50.0 µM) 88.5% (active).

As for `C/C(=N\Nc1ccc([N+](=O)[O-])cc1[N+](=O)[O-])c1sc(-n2nc(-c3ccccc3)cc2-c2ccccc2)nc1C`, the growth inhibition under setting [1] was 11%, the growth inhibition under setting [2] was 57% and the growth inhibition (at 50.0 µM) was 75.3% (active).

With `CC[N+]1(C)CCC(O)(c2ccc(OC)cc2)C(C(=O)c2ccc(OC)cc2)C1` (configuration not stated), the growth inhibition reads like this: under setting [1], 87% (active); under setting [2], 95% (active); (at 50.0 µM) -4.7%.

`Cc1cc(C)c(NC(=S)NC(=O)c2ccccc2)cc1C`: the growth inhibition is, setting by setting: under setting [1], -7%; under setting [2], 41%; (at 50.0 µM) 25.3%.

Turning to `N#CC1=C(N)N(/N=C/c2ccccc2)C(c2ccccc2)C1(C#N)C#N` (configuration not stated), the growth inhibition runs as follows: under setting [1], 5%; under setting [2], 76% (active); (at 50.0 µM) 76.6% (active).

For the molecule `CC(C)OC(=O)Nc1ccc2nc(-c3cscn3)[nH]c2c1`, the growth inhibition under setting [1] was 1%, the growth inhibition under setting [2] was 39% and the growth inhibition (at 50.0 µM) was 76% (active).

`COc1ccc(C2C3=C(COC3=O)OC(C)(C)Oc3cc4c(cc32)OCO4)cc1OC` (configuration not stated): the growth inhibition under setting [1] is -9%, the growth inhibition under setting [2] was 50% and the growth inhibition (at 50.0 µM) is 96.7% (active).

With `COc1c(O)c(C=O)c(Br)c(C=O)c1O`, the growth inhibition runs as follows: under setting [1], 16%; under setting [2], 96% (active); (at 50.0 µM) 99% (active).
